Experimental data as given in PubChem BioAssay AID651593 (National Center for Advancing Translational Sciences (NCATS), 2012).
Out of some 1,100 compounds screened, about 860 (78%) were called active. Roughly 19% stayed inconclusive and do not appear here. The call rests on the fitted dose curve; in most records, active means well fitted activation curve with a large enough effect; inconclusive means small, poorly fitted or top-dose-only effect; inactive means flat fitted curve, though single readings scatter. The set was probably picked from earlier hits. The list shows a part of the results.

Test: qHTS of Nrf2 Activators: Hit Validation in Primary Assay; further: nearly all actives have a fitted effect of over 70% in size
Details: Nrf2/ARE reporter cell assay; Potency: activation; series mostly up to 46.1 µM
Description: Many diseases have some form of oxidative stress injury and ties to inflammation, causing a host of problems for the patient. The antioxidant response element (ARE) plays an important role in alleviating the harmful effects of oxidative stress. The antioxidant response element (ARE) is a transcriptional regulatory element involved in the activation of genes coding for a number of antioxidant proteins and detoxifying enzymes. These enzymes work in concert to protect tissues from oxidative insults and chemical toxicities in human hepatocytes and immune cells. The protective effects of ARE activation are primarily triggered through Nrf2 (NF-E2-related factor) binding to and activating AREs. It is known that Nrf2 controls the production of over 250 antioxidant and detoxification proteins (Hu et al., 2006), thereby protecting tissues by increasing cellular antioxidant content and suppressing inflammatory signaling pathways. The transcription factor Nrf2 is a central link between oxidative chemicals, such as phenolic antioxidants and electrophilic compounds, and the activation of ARE. Nrf2 levels are constitutively low as a consequence of its interaction with Keap1, which targets its degradation (Zipper and Mulcahy, 2002). Electrophiles react with key cysteine residues in Keap1, releasing Nrf2 and allowing its translocation to the nucleus. Once within the nucleus, Nrf2 complexes with coactivators such as p300, and binds to the AREs to induce gene transcription of cytoprotective enzymes, resulting in the prevention of toxicity. Activation of Nrf2 protects tissues by increasing cellular antioxidant content and suppressing inflammatory signaling pathways. Identifying novel and potent Nrf2 activators by using the AREc32 cell line to detect ARE activation by small molecules will lead to the identification and development of probes to study protective pathways in multiple tissues. These specific probes are essential to study the ARE pathway, and eventually to determine whether this pathway does activate genes that could protect against a host of diseases, including cardiovascular diseases, obesity, diabetes, Alzheimer's, and Parkinson's disease.
This project's aim is to identify novel and potent Nrf2 activators by using the AREc32 cell line to detect ARE activation by small molecules, which will lead to the identification and development of probes to study the ARE pathway.
NIH Chemical Genomics Center [NCGC]
NIH Molecular Libraries Probe Centers Network [MLPCN]
Assay Submitter (PI): Curtis Klaassen, University of Kansas Medical Center
Quantification of ARE activation after compound treatment was measured by the Steady-Glo Luciferase (R) assay system (Promega) in AREc32_fluc stable cells. The Steady-Glo reagent acts by cell lysis and generation of a luminescent signal proportional to ARE activation, through the luciferase reporter in the AREc32 stable cell line. AREc32_fluc cells were harvested from T225 flask and resuspended in phenol red free OPTI-MEM medium with 5% FBS. Then 5 microL of 200,000 cells/mL resuspended cells were dispensed into each well of white, solid bottom, 1536-well tissue culture-treated plates using a Multidrop Combi dispenser. After overnight culture at 37 degrees C with 5% CO2, a total of 23 nL of compounds at 5 selected concentrations from the MLSMR/Sytravon or positive control (40 uM stock of CDDO-IM and 2 mM of tBHQ) in DMSO was transferred to each well of the assay plate using a pintool (Kalypsys, San Diego, CA), and the plates were further incubated at 37 degrees C with 5% CO2 for 24 hours. After that, 2 microL of Steady Glo luminescent substrate mix (Promega) was added to each well. The plate was incubated at room temperature for 30 minutes. The plates were measured on a ViewLux plate reader (PerkinElmer) with clear filter.
Potency means the concentration at half of the fitted maximal effect.

Compound | Potency
Cc1cccc(-c2nnc(-c3cccc4ccccc34)o2)c1 | 5.17 µM (active)
O=C(Nc1ncnc2sc3c(c12)CCCCC3)c1ccco1 | 0.58 µM (active)
Cn1c(N)c(C(=O)COC(=O)c2nc(Cl)ccc2Cl)c(=O)n(C)c1=O | 1.46 µM (active)
Cc1ccc(S(=O)(=O)c2nc(S(C)(=O)=O)sc2N2CCC3(CC2)OCCO3)cc1 | 10.3 µM (active)
C/C(=N\Nc1ccccn1)c1ccc(Br)s1 | 7.31 µM (active)
O=[N+]([O-])c1cccc(-c2nnc(-c3ccccc3)o2)c1 | 7.31 µM (active)
CCOc1ccccc1NC(=O)C1COc2ccccc2O1 (stereo unspecified) | 4.61 µM (active)
O=C(Nc1nc2ccccc2[nH]1)c1ccc(Cl)c([N+](=O)[O-])c1 | 20.6 µM (active)
Cc1sc2ncnc(NCc3ccco3)c2c1C | 3.66 µM (active)
Cc1c(=O)n(OCc2ccc(Cl)cc2)c2ccccc2[n+]1[O-] | 1.64 µM (active)
Cc1cc(CNC(=O)c2cccc([N+](=O)[O-])c2)c2ccccc2n1 | inactive
O=C(Nc1ccc2c(c1)C(=O)NC2=O)c1ccccc1 | 20.6 µM (active)
Oc1ccccc1-n1nc2ccc3nonc3c2n1 | 11.6 µM (active)
Cc1ccc(NC(=O)c2cc(=O)c3ccccc3o2)cc1 | 20.6 µM (active)
O=C(CN1CC(=O)Oc2ccccc21)OCC(=O)c1ccc(F)cc1 | 18.4 µM (active)
O=C(Nc1nccs1)c1cc(-c2ccco2)nc2ccccc12 | 8.2 µM (active)
CCOc1ccccc1NS(=O)(=O)c1c(C(=O)OC)sc2cccc(F)c12 | 14.6 µM (active)
COc1ccccc1C(=O)NCc1nc2cccnc2n1Cc1ccc(F)cc1 | 2.91 µM (active)
COc1ccc(S(=O)(=O)NCCc2csc3nc(-c4ccc(Cl)cc4)nn23)cc1C | 5.17 µM (active)
O=C(Nc1cccc([N+](=O)[O-])c1)c1[nH]ncc1Cl | 5.8 µM (active)
N/C(=N\OC(=O)c1cccc2ccccc12)c1cccnc1 | inactive
COC(=O)c1sc(NC(=O)c2ccco2)nc1C | 10.3 µM (active)
COc1ccc(Cl)cc1C(=O)O/N=C(\N)c1ccncc1 | 6.51 µM (active)

Compound | Potency
CCc1nc(Nc2cccc(F)c2)c2oc3ccccc3c2n1 | 2.91 µM (active)
COc1ccc(Cl)cc1NC(=O)CCS(=O)(=O)c1cccc2nonc12 | 16.4 µM (active)
O=C(Nc1nnc(-c2ccccc2F)s1)C1CCCO1 (stereo unspecified) | 7.31 µM (active)
c1ccc(-c2cc3c(-n4cccc4)ncnc3o2)cc1 | 2.06 µM (active)
Cc1sc(NC(=O)c2ccco2)c(CN2CCCCC2)c1C | inactive
COC(=O)c1ccc2nc(-c3ccco3)c(Cc3ccccc3)n2c1 | 18.4 µM (active)
O=C(Nc1ccc(F)cc1F)c1cc(-c2ccco2)nc2ccccc12 | 0.731 µM (active)
O=[N+]([O-])c1ccccc1N/N=C/c1c[nH]c2ccccc12 | 2.59 µM (active)
c1cc2c3c(cccc3c1)NN=N2 | 20.6 µM (active)
COc1ccc(O)c(-c2cc(-c3ccc(F)cc3)n[nH]2)c1 | 7.31 µM (active)
O=C(Nc1nccc(-c2cccs2)n1)c1cccs1 | 2.59 µM (active)
Cc1[nH]c2ccccc2c1N=Nc1ccccc1F | 4.11 µM (active)
CSc1nsc(SC)c1C(=O)Nc1ccc(Cl)cc1 | 4.61 µM (active)
COn1c(=O)c(-c2cccc(Br)c2)[n+]([O-])c2ccccc21 | 14.6 µM (active)
O=[N+]([O-])c1cccc(-c2nc(-c3ccccn3)no2)c1 | 2.06 µM (active)
Cc1ccc2nc(N(CCN(C)C)C(=O)/C=C/c3cccs3)sc2c1 | 4.61 µM (active)
N#C/C(=C\C=C\c1ccccc1)C(=O)NCc1cccnc1 | 2.31 µM (active)
Cn1c(N/N=C/c2cccs2)cc(=O)n(C)c1=O | 2.59 µM (active)
O=[N+]([O-])c1cccc(-c2cn(-c3ccccc3)c(=S)[nH]2)c1 | inactive
CCOC(=O)c1sc(NC(=O)c2ccco2)nc1C | 2.59 µM (active)
O=C(NC(=S)Nc1cccc2cccnc12)c1cccs1 | 2.91 µM (active)
O=C(Nc1ccc(F)cc1)c1cc2ccccc2o1 | 3.66 µM (active)
Cc1ccc2cc3c(NC(=O)c4ccco4)nn(C)c3nc2c1 | 2.59 µM (active)

Compound | Potency
Cc1ccc(C(=O)OCc2c(C)noc2C)cc1NC(=O)c1ccco1 | 4.11 µM (active)
Cc1ccccc1NC(=O)/C(C#N)=C/c1ccsc1 | 4.11 µM (active)
O=C(NN/C(=N/S(=O)(=O)c1ccc(Cl)cc1)c1ccccc1)c1cccc(Cl)c1 | 9.2 µM (active)
O=C(Nc1nc2c(Cl)cccc2s1)c1ccc([N+](=O)[O-])o1 | 3.66 µM (active)
O=[N+]([O-])c1ccc(/C=C/c2ccc3cccc([N+](=O)[O-])c3n2)cc1 | 0.731 µM (active)
O=C(/C=C/c1ccccc1[N+](=O)[O-])N1CCc2ccccc2C1 | 20.6 µM (active)
O=C(Nc1ccc(F)cc1)c1nsc(Cl)c1Cl | 1.64 µM (active)
N#C/C(=C\c1ccccc1)c1ccccn1 | 13 µM (active)
COc1ccc(N2CCCC2)c(NC(=O)c2ccc([N+](=O)[O-])o2)c1 | 6.51 µM (active)
O=C(CSc1ccc(-c2ccco2)nn1)N1CCCCC1 | 1.84 µM (active)
N/C(=N\OC(=O)c1cc(Cl)ccc1Cl)c1cccnc1 | 2.59 µM (active)
CS(=O)(=O)c1nc(S(=O)(=O)c2ccc(Cl)cc2)c(N2CCOCC2)s1 | 4.11 µM (active)
COC(=O)c1c(NC(=O)c2ccco2)sc(C)c1C | 2.59 µM (active)
Cc1ccnc(SCC(=O)c2ccc(Br)cc2)c1C#N | 2.31 µM (active)
COC(=O)C1=C(C)NC(=O)/C1=C\c1ccco1 | 3.66 µM (active)
CCCS(=O)(=O)c1nc(S(=O)(=O)c2ccc(C)cc2)c(N2CC(C)OC(C)C2)s1 (stereo unspecified) | inactive
Cc1ccc(Cc2c(-c3ccco3)nc3c4ccccc4ccn23)cc1 | 8.2 µM (active)
Cc1cccc(CC2S/C(=N/N=C/c3ccco3)NC2=O)c1 (stereo unspecified) | 0.206 µM (active)
O=C(NC(=S)Nc1ccc(Cl)cn1)c1cccs1 | 2.91 µM (active)
Cc1ccc([N+](=O)[O-])c(OCc2ncc(Cl)n2C)c1 | 18.4 µM (active)
Oc1ccc(Cl)cc1-c1cc(-c2ccco2)[nH]n1 | 3.66 µM (active)
Nc1nc(Nc2cccc(Cl)c2)nc(NCCO)c1[N+](=O)[O-] | 2.59 µM (active)
COc1ccc(NC(=O)c2ccc([N+](=O)[O-])s2)c([N+](=O)[O-])c1 | 9.2 µM (active)
